Laboratory results as given in the supplement of paper PMC7057948, “A genome-wide approach for identification and characterisation of metabolite-inducible systems” (Nature Communications, 2020).

What was measured:
Experiment in all cases: relative induction of RFP reporter vs primary effector (background-corrected); higher = stronger activation of the biosensor
Conditions in all cases: inducer concentration 5 mM; 6 h; Cupriavidus necator H16; minimal medium + 0.4% gluconate
[1] = system: AcoR/P_H16_RS19445 acetoin biosensor (pEH052)
Description: (§1)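 C. necator H16 strains, each carrying one of 21 transcription factor/inducible promoter–mRFP biosensor plasmids, were grown in minimal medium in 96-well plates (robotic platform). Each was exposed to 46 structurally or metabolically related compounds at 5 mM at 30 °C. OD-normalised RFP fluorescence was read 6 h later and expressed as relative induction (%) = 100 × (FL compound − FL uninduced)/(FL primary inducer − FL uninduced); mean of n=4.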

[2] = system: AraC/P_araBAD L-arabinose biosensor (pEH176)
Description: as §1

[3] = system: BadR/P_H16_RS27200 cyclohexanecarboxylate biosensor (pEH159)
Description: as §1

[4] = system: BenM/P_H16_RS09790 benzoate biosensor (pEH148)
Description: as §1

[5] = system: FdsR/P_H16_RS03165 formate biosensor (pEH134)
Description: as §1

[6] = system: GabR/P_H16_RS23655 GABA biosensor (pEH256)
Description: as §1

[7] = system: HpdR/P_H16_RS18295 3-hydroxypropanoate biosensor (pEH010)
Description: as §1

[8] = system: KynR/P_H16_RS14030 L-kynurenine biosensor (pEH136)
Description: as §1

[9] = system: NahR/P_H16_RS08125 salicylate biosensor (pEH042)
Description: as §1

[10] = system: OapR/P_H16_RS01330 beta-alanine biosensor (pEH147)
Description: as §1

[11] = system: PcaQ/P_H16_RS30145 3,4-dihydroxybenzoate biosensor (pEH161)
Description: as §1

[12] = system: PhgR/P_H16_RS05530 phenylglyoxylate biosensor (pEH155)
Description: as §1

[13] = system: PhhR/P_H16_RS18365 L-phenylalanine biosensor (pEH137)
Description: as §1

[14] = system: SauR/P_H16_RS13695 sulfonatoacetate biosensor (pEH157)
Description: as §1

[15] = system: TtdR/P_H16_RS10665 tartrate biosensor (pEH083)
Description: as §1

[16] = system: XdhR/P_H16_RS05055 xanthine biosensor (pEH154)
Description: as §1

[17] = system: heterologous inducible system pEH002 (rhamnose/acrylate/cumate/itaconate set)
Description: as §1

[18] = system: heterologous inducible system pEH020 (rhamnose/acrylate/cumate/itaconate set)
Description: as §1

[19] = system: heterologous inducible system pEH040 (rhamnose/acrylate/cumate/itaconate set)
Description: as §1

[20] = system: heterologous inducible system pEH086 (rhamnose/acrylate/cumate/itaconate set)
Description: as §1
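Further: RFP excited at 585 nm with emission read at 620 nm, culture medium blanks subtracted from fluorescence and absorbance prior to normalisation.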

| SMILES | relative induction of RFP reporter [1] | relative induction of RFP reporter [2] | relative induction of RFP reporter [3] | relative induction of RFP reporter [4] | relative induction of RFP reporter [5] | relative induction of RFP reporter [6] | relative induction of RFP reporter [7] | relative induction of RFP reporter [8] | relative induction of RFP reporter [9] | relative induction of RFP reporter [10] | relative induction of RFP reporter [11] | relative induction of RFP reporter [12] | relative induction of RFP reporter [13] | relative induction of RFP reporter [14] | relative induction of RFP reporter [15] | relative induction of RFP reporter [16] | relative induction of RFP reporter [17] | relative induction of RFP reporter [18] | relative induction of RFP reporter [19] | relative induction of RFP reporter [20] |
| --- | --- | --- | --- | --- | --- | --- | --- | --- | --- | --- | --- | --- | --- | --- | --- | --- | --- | --- | --- | --- |
| NCCc1ccc(O)c(O)c1 [dopamine] | 0.498% | -0.00264% | 1.95% | 0.0224% | 2.79% | 0.204% | 0.166% | 0.568% | 0.0188% | 0.108% | 0.356% | 0.249% | 0.138% | 0.18% | 1.41% | 0.0292% | 0.0361% | 0.433% | 1.22% | 0.396% |
| O=C(O)CCC(=O)O [succinate] | -1.14% | -0.00365% |  | -0.0349% | 6.43% | -0.306% | -0.187% | 0.402% | 0.0287% | -0.209% | -0.0829% | -0.471% | 0.239% | -0.0135% | 0.784% | 0.357% | 0.0102% | -1.2% | -1.6% | 0.338% |
| O=C(O)/C=C/C(=O)O [fumarate] | -1.09% | 0.0135% |  | 0.214% | 12.2% | -0.753% | 0.112% | -0.13% | -0.00283% | 0.456% | 0.0475% | -0.207% | 0.00492% | 0.00629% | 0.78% | 0.739% | 0.00534% | -0.346% | -1.36% | 0.533% |
| Cn1cnc2c1c(=O)[nH]c(=O)n2C [theobromine] | 0.603% | 0.0327% |  | 0.0104% | 3.33% | -2.07% | 0.0941% | 1.51% | 0.0192% | 0.977% | -0.0479% | 0.316% | 1.05% | -0.00533% | 0.646% | 0.45% | 0.0324% | -0.957% | 0.453% | 0.597% |
| O=C(O)c1cc(=O)c2ccccc2[nH]1 [kynurenate] | -1.75% | -0.028% |  | -0.0535% | -9.16% | -2.49% | -0.379% | 0.25% | 0.0049% | -1.34% | 0.113% | -0.313% | -0.383% | 0.00396% | -0.284% | -0.96% | 0.00297% | -2.26% | -1.57% | -0.378% |
| Oc1ccccc1 [phenol] | -1.65% | -0.0137% |  | -0.0189% | -3.17% | -2.32% | -0.39% | -0.287% | 0.011% | -1.38% | -0.0887% | -0.147% | -0.522% | 0.0243% | 0.576% | -0.78% | -0.0073% | -2.66% | -1.14% | -0.575% |
| N[C@@H](CC(=O)O)C(=O)O [L-aspartate] | -1.54% | -0.0179% |  | -0.0325% | 3.34% | -1.17% | -0.138% | -0.00294% | 0.0255% | 0.356% | -0.0549% | -0.232% | 0.437% | 0.0772% | -0.474% | -0.175% | 0.02% | -0.78% | -1.36% | 0.389% |
| NC(C(=O)O)c1ccccc1 (racemic) [D,L-2-phenylglycine] | 2.41% | -0.0373% |  | 0.0272% | 5.96% | -1.88% | 0.893% | -0.416% | 0.0395% | 0.858% | 0.145% | 1.69% | -0.209% | -0.00851% | 0.176% | 0.377% | 0.012% | 3.29% | 0.705% | 0.876% |
| O=C(O)C1=CCCCC1 [cyclohexene-1-carboxylate] | 2.55% | -0.0101% |  | 156% | -3.7% | -1.27% | -0.493% | 0.423% | -0.00892% | 1.03% | -0.0381% | -0.121% | -0.244% | 0.0222% | 0.391% | 0.161% | 0.0231% | 0.24% | 1.34% | 0.551% |
| O=c1[nH]cnc2nc[nH]c12 [hypoxanthine] | -1.99% | 0.0138% |  | -0.0181% | -4.61% | -0.0294% | 0.126% | -0.263% | 0.0182% | 1.08% | -0.186% | 0.109% | -0.204% | 0.0689% | 0.797% | 166% | 0.00894% | -1.8% | -0.718% | 0.0665% |
| O=C(O)C[C@H](O)C(=O)O [L-malate] | -0.197% | 0.0102% |  | -0.00804% | 15.3% | -2.18% | 0.127% | 0.34% | 0.0296% | 0.168% | 0.148% | -0.316% | 0.413% | -0.0175% | 1.58% | 0.88% | 0.00418% | -0.286% | -0.274% | 0.726% |
| C[C@H](O)C(=O)O [L-lactate] | 29% | -0.0302% |  | -0.0365% | 1.58% | -1.56% | 0.0155% | -0.0815% | 0.00963% | -0.633% | -0.0469% | -0.429% | -0.296% | -0.0258% | 0.33% | -0.526% | 0.0108% | -1.63% | -1.88% | -0.0751% |
| O=C(O)c1c(O)cccc1O [2,6-dihydroxybenzoate] | 2.22% | 0.019% |  | 0.0383% | -4.96% | 1.87% | 0.277% | 0.406% | 8.29% | 0.369% | 0.0449% | -0.403% | 0.0318% | 0.0103% | -0.411% | 0.89% | 0.00673% | 2.01% | 0.428% | 0.26% |
| NCCS(=O)(=O)O [taurine] | -0.255% | -0.0412% |  | -0.0223% | -0.473% | -1.59% | -0.142% | -0.215% | 0.0156% | 0.934% | 3.14% | -0.395% | -0.387% | 2.29% | 0.0679% | -0.494% | 0.00496% | -0.468% | -0.555% | 0.38% |
| O=C(O)CC(=O)C(=O)O [oxaloacetate] | 0.0874% | -0.00919% |  | -0.0305% | 2.96% | -0.991% | 0.0505% | -0.384% | 0.0244% | 0.302% | -0.0492% | -0.502% | -0.153% | 0.016% | -0.0827% | -0.199% | 0.0189% | -0.323% | -0.91% | -0.0639% |
| O=c1cc[nH]c(=O)[nH]1 [uracil] | -0.264% | -0.0292% |  | -0.0102% | 2.09% | 0.468% | 0.292% | 1.02% | 0.0235% | 0.971% | -0.0843% | -0.376% | 0.347% | -0.0169% | -0.0341% | 0.952% | 0.0212% | 0.742% | -0.00512% | 0.875% |
